In PubChem BioAssay AID1851 (National Center for Advancing Translational Sciences (NCATS), 2009):
Screen size: about 16,000 compounds; about 5,800 (36%) were called active. Not shown: some 23% with an inconclusive outcome. The list shows a part of the results. Unmarked numbers belong to inactive results. Calls come from the whole dose curve; as a rule, active = well fitted curve in the direction sought with a large enough effect; inconclusive = small, poorly fitted or top-dose-only effect, or effect the other way; inactive = no such curve, though single readings can be large or run the other way. Peptide text beside a SMILES is read from it.

target: Cytochrome P450 2C19 (Homo sapiens) (UniProt P33261); assay: Cytochrome panel assay with activity outcomes; details: recombinant CYP, pro-luciferin dealkylation, luminescence, p450-cyp2c19; series mostly up to 57.1 µM; activity, negative = inhibition: at the top concentration
% is set by controls: 0 for no effect and ±100 for the full control effect.

Chain of Cytochrome P450 2C19 (Homo sapiens) (P33261 whole entry, looked up): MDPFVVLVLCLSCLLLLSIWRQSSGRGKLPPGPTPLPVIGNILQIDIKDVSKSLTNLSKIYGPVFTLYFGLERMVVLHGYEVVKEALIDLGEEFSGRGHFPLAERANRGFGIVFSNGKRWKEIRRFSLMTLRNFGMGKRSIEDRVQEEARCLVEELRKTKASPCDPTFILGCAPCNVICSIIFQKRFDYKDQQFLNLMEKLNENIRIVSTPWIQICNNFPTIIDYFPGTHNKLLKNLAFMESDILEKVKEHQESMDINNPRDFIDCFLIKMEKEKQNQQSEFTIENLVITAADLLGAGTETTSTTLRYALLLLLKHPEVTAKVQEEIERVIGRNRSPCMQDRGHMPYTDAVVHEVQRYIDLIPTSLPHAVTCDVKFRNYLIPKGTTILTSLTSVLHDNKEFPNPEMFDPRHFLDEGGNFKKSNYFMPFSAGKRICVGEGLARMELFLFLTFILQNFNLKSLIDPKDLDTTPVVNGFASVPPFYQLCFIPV

SMILES | activity, negative = inhibition | AC50
NCCSc1nc2ccccc2s1 | – | 1580 nM (active)
Cc1ccc(-c2nnc(-c3ccc(NC(=O)c4cccs4)cc3)o2)cc1 | – | 6310 nM (active)
NC(=O)/C(=C\c1ccncc1)c1cccc2ccccc12 | – | 2510 nM (active)
Cc1cc(O)c(C(C)C)cc1N=Cc1ccccc1O | – | 398 nM (active)
CC(C)=C1C(=O)NN(c2ccc(F)c(Cl)c2)C1=O | – | inactive
COC(=O)[C@@H]1C[C@H]1[C@@H](NC(=O)c1cccnc1)c1ccccc1 | -22.1% | –
N#CCCn1c(=O)c(-c2ccc(F)cc2)nc2cnc(N3CCOCC3)nc21 | -26% | –
C#CCCCO/N=C1/[C@H]2O[C@@H]2[C@@H](O)[C@H]2[C@H]1CCn1c(=O)n(C)c(=O)n12 | -3.85% [at 11.4 µM] | –
CO[C@@H]1COC(=O)CC=C[C@@H](C)[C@@H]2C=C[C@@H](O)[C@@H](COC(=O)C/C=C\[C@H]1C)O2 | -8% [at 11.4 µM] | –
O=c1[nH]ccc2c(O)cccc12 | 11.1% | –
Cc1cc(N2CCOCC2)ncc1[N+](=O)[O-] | – | 31600 nM (active)
CC1=NNC(=S)NCCCN2CCN(CCCNC(=S)NN=C(C)C=NNC(=S)NCCCN3CCN(CCCNC(=S)NN=C1)CC3)CC2 | 27% [at 11.4 µM] | –
O=C1OC(OC2CCCCC2)(c2ccccc2)c2ccccc21 (stereo not drawn) | – | 7940 nM (active)
Cc1cccc(-c2nsc(SCC(=O)Nc3nccs3)n2)c1 | – | 1780 nM (active)
CCCNC(=O)OC[C@@H]1O[C@H](c2ccccc2)C=C[C@@H]1Oc1ccc(OC)cc1 | -44.8% [at 11.4 µM] | –
COc1ccc(O[C@H]2C=C[C@@H](c3ccccc3)O[C@H]2CO/N=C2/[C@H]3O[C@@H]3[C@@H](O)[C@H]3[C@H]2CCn2c(=O)n(-c4ccccc4)c(=O)n23)cc1 | – | 2510 nM (active)
CCN(c1ccccc1)c1cc(NC)[n+](C)c(C)n1 | -3.33% | –
O=C(c1ccco1)N1CCC2(CCN(Cc3ccccc3)CC2)CC1 | -25.6% | –
CC(=O)N[C@@H](CC(=O)O)C(=O)N[C@@H](CCC(=O)O)C(=O)O (Ac-Asp-Glu-OH) | – | inactive
CN1CCN(c2ncc3nc(CCc4ccccc4)c(=O)n(Cc4ccc(F)cc4)c3n2)CC1 | -34.9% | –
Cc1ccc(-[n+]2cc(=O)o[nH]2)cc1 | -19.9% [at 11.4 µM] | –
CC(C)C(=O)Nc1cc2c(cc1C(=O)c1ccccc1)OCCO2 | -89.4% | –
Cc1ccc(-c2csc(N3CCC(NS(=O)(=O)c4ccc5c(c4)OCCO5)CC3)n2)cc1 | – | 3160 nM (active)
COC(=O)[C@@]1(Cc2ccc(F)cc2)[C@H]2c3cc(C(=O)N4CCCC4)n(Cc4ccc(S(C)(=O)=O)cc4)c3C[C@H]2CN1C(=O)c1ccccc1 | -41.1% | –
